# Source: PubChem BioAssay (NCATS)
# Inconclusive results are not listed. Entries that show only a call come without a potency. Calls of active or inactive are those of the source. Calls follow the shape of the dose curve; as a rule, active = well fitted curve in the direction sought with a large enough effect; inconclusive = small, poorly fitted or top-dose-only effect, or another doubt; inactive = no such curve, though single readings can be large; an effect the other way counts as inactive or inconclusive. Starred links: 1 amine or outer side, 2 acyl side, 3 side chain; linkers in the order of their positions; H or OH if unused. Positions of bridges follow the written chain, without caps; N, C: chain ends. Non-standard residues stand in square brackets, D forms with d. Residues, ends and D or L forms follow the SMILES beside them. Chains are numbered I, II in the order given. Actinocin(9to1) = Cc1c2oc3c(C)ccc(C(=O)[*:1])c3nc-2c(C(=O)[*:2])c(N)c1=O; NMeV = CN[CH](C(=O)O)C(C)C; Sar = CNCC(=O)O
# Key:
# [1] = qHTS of pediatric cancer cell lines to identify multiple opportunities for drug repurposing: Confirmatory screen for Rh41 cells (AID 1347123);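 also: 48 h compound exposure; nearly all actives have a fitted effect of over 60% in size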; also: potency is read from the fitted curve at half-maximal effect
# Outline: (§1)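 Cells (500-1,000/well) in growth media were settled 5 h at 37 degrees C, then given compounds for 48 h. Viability was read as CellTiter-Glo luminescence. Primary runs used MIPE at 11 points (0.78 nM-46 µM) and NPC at 8 points (0.59 nM-46 µM); follow-ups used 11 points.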
# [2] = qHTS of pediatric cancer cell lines to identify multiple opportunities for drug repurposing: Confirmatory screen for Rh18 cells (AID 1347125); also: nearly all actives have a fitted effect of over 55% in size; also: potency is read from the fitted curve at half-maximal effect
# Outline: as §1
# [3] = qHTS of pediatric cancer cell lines to identify multiple opportunities for drug repurposing: Confirmatory screen for Rh30 cells (AID 1347126); also: nearly all actives have a fitted effect of over 55% in size; also: potency is read from the fitted curve at half-maximal effect
# Outline: as §1
# [4] = qHTS of pediatric cancer cell lines to identify multiple opportunities for drug repurposing: Confirmatory screen for Saos-2 cells (AID 1347127); also: nearly all actives have a fitted effect of over 60% in size; also: potency is read from the fitted curve at half-maximal effect
# Outline: as §1
# [5] = qHTS of pediatric cancer cell lines to identify multiple opportunities for drug repurposing: Confirmatory screen for OHS-50 cells (AID 1347128);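 also: compound exposure lasted 48 h at 37 degrees C; nearly all actives have a fitted effect of over 55% in size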; also: potency is read from the fitted curve at half-maximal effect
# Outline: as §1
# [6] = test system: Zika virus NS2B-NS3 protease; test: Primary screen GU AMC qHTS for Zika virus inhibitors (AID 1347154); also: nearly all actives have a fitted effect of over 70% in size
# Outline: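 Unlinked Zika NS2B hydrophilic domain/NS3 protease domain noncovalent complex (25 nM final) in 10 mM Tris-HCl pH 8.0, 0.01% Tween 20, with AMC peptide substrate. Fluorescence (ex 340, em 450 nm) change over 15 min, room temperature; percent inhibition fitted to 4-parameter Hill equation.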
# [7] = qHTS of pediatric cancer cell lines to identify multiple opportunities for drug repurposing: Confirmatory screen for U-2 OS cells (AID 1347122); also: nearly all actives have a fitted effect of over 65% in size; also: potency is read from the fitted curve at half-maximal effect
# Outline: as §1
# [8] = qHTS of pediatric cancer cell lines to identify multiple opportunities for drug repurposing: Confirmatory screen for SK-N-SH cells (AID 1347129);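 also: cells exposed to compound for 48 h before viability read; nearly all actives have a fitted effect of over 60% in size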; also: potency is read from the fitted curve at half-maximal effect
# Outline: as §1
# [9] = qHTS of pediatric cancer cell lines to identify multiple opportunities for drug repurposing: Confirmatory screen for RD cells (AID 1347124);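 also: cells exposed to compound for 48 h before viability readout; nearly all actives have a fitted effect of over 65% in size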; also: potency is read from the fitted curve at half-maximal effect
# Outline: as §1
# [10] = test system: Zika virus NS2B-NS3 protease (unlinked complex); test: Primary screen GU Rhodamine qHTS for Zika virus inhibitors: Unlinked NS2B-NS3 protease assay (AID 1347159); also: nearly all actives have a fitted effect of over 60% in size
# Outline: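 Noncovalent NS2B hydrophilic domain/NS3 protease complex (25 nM final) in 10 mM Tris-HCl pH 8.0, 0.01% Tween 20, preincubated 15 min with compounds (up to 114 microM), then 1.5 microM Rhodamine110 substrate. Fluorescence change over 15 min fitted to 4-parameter Hill.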
# [11] = test system: Zika virus NS2B-NS3 protease (linked construct); test: Primary screen NINDS Rhodamine qHTS for Zika virus inhibitors (AID 1347160); also: nearly all actives have a fitted effect of over 55% in size
# Outline: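 Purified NS2B-NS3 protease with the NS2B hydrophilic domain joined by a flexible linker (25 nM) in 10 mM Tris-HCl pH 8.0, 0.01% Tween 20, preincubated 15 min at RT with compound; Rhodamine110 peptide substrate 1.5 µM; fluorescence change over 15 min; 4-parameter Hill fit.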
smiles,measurement,setting,value
CC(=O)O[C@@]12CO[C@H]1C[C@H](O)[C@@]1(C)C(=O)[C@H](O)C3=C(C)[C@@H](OC(=O)C(O)[C@@H](NC(=O)OC(C)(C)C)c4ccccc4)C[C@@](O)([C@@H](OC(=O)c4ccccc4)[C@@H]21)C3(C)C (stereo partly specified),Potency,[1],10.4 nM (active)
same,Potency,[2],inactive
same,Potency,[3],inactive
same,Potency,[4],13.1 nM (active)
same,Potency,[5],23.3 nM (active)
same,Potency,[6],inactive
C=Cc1c(C)c2cc3nc(cc4[nH]c(cc5nc(cc1[nH]2)C(C)=C5CCC(=O)O)c(CCC(=O)OC)c4C)[C@@]1(C)C3=CC=C(C(=O)OC)[C@H]1C(=O)OC,Potency,[7],inactive
same,Potency,[2],inactive
same,Potency,[3],inactive
same,Potency,[4],inactive
same,Potency,[5],inactive
same,Potency,[8],inactive
CCOc1cc2ncc(C#N)c(Nc3ccc(OCc4ccccn4)c(Cl)c3)c2cc1NC(=O)C=CCN(C)C,Potency,[1],2930 nM (active)
same,Potency,[9],2330 nM (active)
same,Potency,[3],5850 nM (active)
same,Potency,[6],inactive
Cn1c(Nc2ccc(C(F)(F)F)cc2)nc2cc(Oc3ccnc(-c4ncc(C(F)(F)F)[nH]4)c3)ccc21,Potency,[2],inactive
same,Potency,[6],inactive
"Cc1c2oc3c(C)ccc(C(=O)NC4C(=O)NC(C(C)C)C(=O)N5CCCC5C(=O)N(C)CC(=O)N(C)C(C(C)C)C(=O)OC4C)c3nc-2c(C(=O)NC2C(=O)NC(C(C)C)C(=O)N3CCCC3C(=O)N(C)CC(=O)N(C)C(C(C)C)C(=O)OC2C)c(N)c1=O (stereo unspecified) (I: TVP[Sar][NMeV] / II: TVP[Sar][NMeV]; ester I:1-I:C, II:1-II:C; linker I:N-II:N via Actinocin(9to1); configuration not given here)",Potency,[1],18.5 nM (active)
same,Potency,[2],29.3 nM (active)
same,Potency,[3],inactive
same,Potency,[5],36.9 nM (active)
same,Potency,[8],18.7 nM (active)
same,Potency,[6],inactive
C#CCC(Cc1cnc2nc(N)nc(N)c2n1)c1ccc(C(=O)N[C@@H](CCC(=O)O)C(=O)O)cc1 (stereo partly specified),Potency,[1],inactive
same,Potency,[9],233 nM (active)
same,Potency,[2],inactive
same,Potency,[3],inactive
same,Potency,[5],41.4 nM (active)
same,Potency,[8],inactive
O=C(NC1CC1)c1cccc(-c2ccc3c(NC(=O)C4CC4)n[nH]c3c2)c1,Potency,[2],inactive
same,Potency,[3],inactive
same,Potency,[6],inactive
CC(=O)ON=C1C(c2c(O)[nH]c3cc(Br)ccc23)=Nc2ccccc21,Potency,[2],13100 nM (active)
same,Potency,[4],13100 nM (active)
same,Potency,[5],14700 nM (active)
same,Potency,[8],23500 nM (active)
COc1cccc2c1C(=O)c1c(O)c3c(c(O)c1C2=O)C[C@@](O)(C(=O)CO)C[C@@H]3O[C@H]1C[C@H](N)[C@@H](O)[C@H](C)O1,Potency,[1],293 nM (active)
same,Potency,[9],3290 nM (active)
same,Potency,[2],585 nM (active)
same,Potency,[4],293 nM (active)
same,Potency,[5],1470 nM (active)
same,Potency,[8],332 nM (active)
COc1cc(C=CC(=O)CC(=O)C=Cc2ccc(O)c(OC)c2)ccc1O,Potency,[1],17000 nM (active)
same,Potency,[4],33900 nM (active)
N#Cc1c(C2CCNCC2)cc(-c2c(O)cccc2OCC2CC2)nc1N,Potency,[1],3290 nM (active)
same,Potency,[2],inactive
same,Potency,[4],inactive
same,Potency,[8],23500 nM (active)
same,Potency,[10],inactive
same,Potency,[11],inactive
CCOC(=O)C1=C(C)NC(=S)NC1c1cccc(O)c1 (stereo unspecified),Potency,[7],20800 nM (active)
same,Potency,[2],inactive
same,Potency,[8],inactive
same,Potency,[6],inactive
CC(C)(N)c1ccc(-c2nc3ccccc3nc2-c2ccccc2)cc1,Potency,[7],inactive
same,Potency,[9],inactive
same,Potency,[2],1650 nM (active)
same,Potency,[3],inactive
same,Potency,[4],737 nM (active)
same,Potency,[5],369 nM (active)
same,Potency,[10],inactive
same,Potency,[11],inactive
COc1cccc2c1C(=O)c1c(O)c3c(c(O)c1C2=O)C[C@@](O)(C(=O)CO)C[C@@H]3O[C@H]1C[C@H](N)[C@H](OC2CCCCO2)[C@H](C)O1 (stereo partly specified),Potency,[1],2930 nM (active)
same,Potency,[2],18500 nM (active)
same,Potency,[3],inactive
same,Potency,[5],14700 nM (active)
same,Potency,[8],4690 nM (active)
same,Potency,[6],inactive
CN(CC(=O)N(Cc1ccc(C2CCCCC2)cc1)c1ccc(C(=O)O)c(O)c1)S(=O)(=O)c1c(F)c(F)c(F)c(F)c1F,Potency,[3],inactive
same,Potency,[4],26100 nM (active)
O=C1NC(=O)[C@@H](c2cn3c4c(cccc24)CCC3)[C@H]1c1c[nH]c2ccccc12,Potency,[7],1170 nM (active)
same,Potency,[4],928 nM (active)
same,Potency,[6],inactive
COc1ccc(C[C@@H](C)[C@@H](C)Cc2ccc(OC)c(OC)c2)cc1OC,Potency,[7],inactive
same,Potency,[2],inactive
same,Potency,[3],inactive
same,Potency,[8],inactive
COc1ccc(S(=O)(=O)Nc2cccnc2Nc2ccc(O)cc2)cc1,Potency,[7],827 nM (active)
same,Potency,[9],928 nM (active)
same,Potency,[2],inactive
same,Potency,[3],inactive
same,Potency,[4],522 nM (active)
same,Potency,[6],inactive
same,Potency,[10],inactive
same,Potency,[11],inactive
